Compounds with a hit are over-represented: about 1.6% of the library has one in this group of screens.
gsp antagonist = qHTS for Antagonists of gsp, the Etiologic Mutation Responsible for Fibrous Dysplasia/McCune-Albright Syndrome: qHTS; Potency, µM (top dose mostly 76.9 µM), for the others: at the top dose activity change, negative = inhibition, usual class: inhibitors; hit rate 0.4% among 340,000; gsp-mutant cells, cAMP HTRF, 30 min; calls by dose curve; cell line not stated here;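 further: intracellular cAMP measured with PDE inhibitor Ro 20-1724 present during compound exposure; potency means the concentration at half of the fitted maximal effect; on the % scale 0 is the no-effect control and ±100 the full control effect; nearly all actives have a fitted effect of over 65% in size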
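G418-selected cells were plated in DMEM/10% FBS for 16-24 h at 37C, then treated with compounds plus the PDE inhibitor […] (300 uM solution added) for 30 min at 37C. Intracellular cAMP was measured by HTRF after 30 min lysis at room temperature.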
pAkt inh = HTS Assay for Inhibitors of Akt Phophorylation: Primary Screen; Neuro2A IGF-stimulated pAkt S473 HTRF, 20 min; stronger effect = lower value; activity change, % for hits at 50 µM; hit rate 0.32% among 360,000; in the data active means activity change below about -80%; inconclusive means mostly about -51% to -80%; further: on the % scale 0 is the no-effect control and ±100 the full control effect
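Single-point screen (50 µM final compound) in Neuro2A cells stimulated 20 min with 6 nM IGF at 37 deg C. After lysis, Ser473-phosphorylated Akt read by HTRF (ex 330 nm, em 615/665 nm) as the 665/615 ratio.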
gsp ag = qHTS for Agonist of gsp, the Etiologic Mutation Responsible for Fibrous Dysplasia/McCune-Albright Syndrome: qHTS; gsp mutant cells, cAMP HTRF, 30 min; Potency, µM (doses to about 76.9 µM), for the others: top-dose activation (cAMP increase), most hits filed as activators; hit rate 0.13% among 340,000; active means well fitted activation curve with a large enough effect; inconclusive means small, poorly fitted or top-dose-only effect, or another doubt; inactive means no such curve, though single readings can be large or run the other way; cell line not stated here;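 further: phosphodiesterase inhibitor Ro 20-1724 added with compounds to block cAMP breakdown; potency means the concentration at half of the fitted maximal effect; nearly all actives have a fitted effect of over 60% in size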
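Cells in DMEM/10% FBS with G418 were pretreated with compounds in DMSO plus […] (300 uM stock) for 30 min at 37C. cAMP was measured by HTRF (cAMP-d2 plus anti-cAMP antibody-K) after 30 min at room temperature.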
Glioma ERSR ind = qHTS for Inducers of the Endoplasmic Reticulum Stress Response (ERSR) in Human Glioma: qHTS | AID 602332, 2012 | Potency, µM, for inactives: at the highest dose activation, actives largely listed as activators | U87-MG GRP78 promoter luciferase reporter, 16 h | hit rate 0.02% among 420,000; active means well fitted activation curve with a large enough effect; inconclusive means small, poorly fitted or top-dose-only effect; inactive means no such curve, though single readings can be large or run the other way; further: potency means the concentration at half of the fitted maximal effect; series mostly up to about 76 µM; % of control where 0% means no effect; nearly all actives have a fitted effect of over 35% in size
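ERSR induction read as luciferase luminescence (Bright-Glo, 10 min at room temperature) in stably transfected human U87-MG glioma cells exposed to compounds for 16 h, using GRP78 as sensor.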
KCNH2 3.1 inh = qHTS for Inhibitors of KCHN2 3.1: Mutant qHTS | activity change, % (tested at about 1.8 µM) | U2OS KCNH2 3.1, thallium flux FluxOr; stronger effect = lower value | AID 720553, 2013 | hit rate 0.95% among 340,000 | Potassium voltage-gated channel subfamily H member 2, brain isoform KCNH2 3.1 (human);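 active means maximum activity change below -70%; inconclusive means maximum activity change from -70% to -50%; inactive means maximum activity change above -50%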;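 further: thallium influx rate constant from kinetic fluorescence after stimulation buffer; on the % scale 0 is the no-effect control and ±100 the full control effect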
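Virally transduced U2OS (3.1 isoform, 4 h infection in dark at RT) → overnight 37 C → FluxOr + Red40 in HBSS/HEPES, 45 min → stimulation buffer, 2 min kinetic read → rate constant vs DMSO controls.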
KCNH2 WT inh = qHTS for Inhibitors of KCHN2 3.1: Wildtype qHTS | U2OS, BacMam KCNH2, thallium flux FluxOr; stronger effect = lower value | activity change, % at 1.84 µM | hit rate 0.37% among 340,000;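 active means maximum activity change below -70%; inconclusive means maximum activity change between -70% and -50%; inactive means maximum activity change above -50%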; further: on the % scale 0 is the no-effect control and ±100 the full control effect
Target sequence (Q12809 whole entry, looked up): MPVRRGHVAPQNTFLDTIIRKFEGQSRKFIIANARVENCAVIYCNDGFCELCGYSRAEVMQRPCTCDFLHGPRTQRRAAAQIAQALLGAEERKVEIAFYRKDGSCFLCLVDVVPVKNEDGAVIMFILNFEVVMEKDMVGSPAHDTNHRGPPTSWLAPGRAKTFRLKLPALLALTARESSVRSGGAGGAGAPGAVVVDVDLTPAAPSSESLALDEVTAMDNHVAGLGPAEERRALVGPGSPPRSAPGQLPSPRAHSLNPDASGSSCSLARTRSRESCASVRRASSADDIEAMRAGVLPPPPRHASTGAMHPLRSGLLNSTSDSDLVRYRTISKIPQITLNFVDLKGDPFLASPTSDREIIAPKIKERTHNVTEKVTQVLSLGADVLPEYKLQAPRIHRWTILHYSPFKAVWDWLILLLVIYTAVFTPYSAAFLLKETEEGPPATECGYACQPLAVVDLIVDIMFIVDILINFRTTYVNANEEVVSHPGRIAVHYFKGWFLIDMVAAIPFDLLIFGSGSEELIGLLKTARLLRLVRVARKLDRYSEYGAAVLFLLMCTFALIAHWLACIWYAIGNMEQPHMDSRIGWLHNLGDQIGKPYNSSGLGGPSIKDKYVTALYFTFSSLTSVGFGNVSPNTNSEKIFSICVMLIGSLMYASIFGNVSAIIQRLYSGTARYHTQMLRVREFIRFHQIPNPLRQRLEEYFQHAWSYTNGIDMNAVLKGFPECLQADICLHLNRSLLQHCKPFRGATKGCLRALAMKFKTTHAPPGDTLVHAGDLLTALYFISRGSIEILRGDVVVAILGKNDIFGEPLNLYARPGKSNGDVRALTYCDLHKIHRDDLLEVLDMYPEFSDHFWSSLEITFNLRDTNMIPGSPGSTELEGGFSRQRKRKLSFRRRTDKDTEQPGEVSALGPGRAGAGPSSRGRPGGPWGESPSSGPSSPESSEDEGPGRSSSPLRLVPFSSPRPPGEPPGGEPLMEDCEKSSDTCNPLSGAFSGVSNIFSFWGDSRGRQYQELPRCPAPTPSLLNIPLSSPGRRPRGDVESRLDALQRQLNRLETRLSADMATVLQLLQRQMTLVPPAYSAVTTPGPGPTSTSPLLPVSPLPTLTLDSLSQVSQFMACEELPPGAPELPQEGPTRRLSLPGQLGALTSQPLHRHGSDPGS
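U2OS cells transduced with wild-type KCNH2 virus are loaded with FluxOr dye for 45 min, and thallium flux is measured in kinetic reads before and after stimulation buffer. Rate constants are normalized to DMSO controls.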
An asterisk follows results filed as active; i = inactive; ? = inconclusive; nt = not tested or not shown; [ ] = remark or other dose.

SMILES	gsp antagonist	pAkt inh	gsp ag	Glioma ERSR ind	KCNH2 3.1 inh	KCNH2 WT inh
O=[N+]([O-])c1ccc(Sc2cccc[n+]2[O-])c2nonc12	35µM*	i	11%[15.4 µM]	-13%	14	-7
Cc1cccc(S(=O)(=O)Nc2nc3ccccc3nc2Nc2ccc3c(c2)OCO3)c1	28µM*	i	19%[15.4 µM]	-2%	-5	-5
CCC(C)(C)n1nnnc1C(c1ccc2ncccc2c1)N1CCN(c2nc3ccccc3s2)CC1 (stereo not given)	-14%	i	-30%	1%	-90*	0
Cc1ccccc1NC1=NS(=O)(=O)c2ccccc21	9%	i	4%	-4%	1	-285*
CC(C)C(NS(C)(=O)=O)c1nnc2n1CCN(Cc1ccc(Cl)cc1)CC2 (stereo not given)	nt	nt	nt	-4%	nt	nt
Cc1ccc(-c2nc(=Nc3c(C)cc(C)cc3C)sn2-c2ccccc2)cc1	nt	nt	nt	-3%	nt	nt
CCN(CC)c1ccc(NC(=O)Nc2cccc3ccccc23)cc1	-16%	i	3%[15.4 µM]	2%	7	-4
Cn1cc(C(=O)c2ccc(Cl)cc2Cl)cc1C(=O)N/N=C(\N)COc1ccc(F)cc1	-12%	i	26%	-9%	-32	3
OC(c1cccnc1)c1ccc2c(c1)CN(Cc1ccc(-c3ccccc3Cl)o1)CCO2 (stereo not given)	nt	nt	nt	2%	nt	nt
C=CCNC(=O)c1ccc(CN(c2ccc(OCC)cc2)S(=O)(=O)c2ccc(C)cc2)cc1	5%	i	-39%	-4%	-88*	?
Cc1ccc(C2=CC(C)(c3ccc(C)cc3)Nc3nc(C(F)(F)F)nn32)cc1 (stereo not given)	12%	i	6%[15.4 µM]	0%	20	-4
CN1CCCN(C2C3CC4CC(C3)CC2C4)CC1 (stereo not given)	10%	-121%*	-22%	?	-21	-4
Cn1nnnc1-c1cc(Br)ccc1NC(=O)c1ccccc1	45%	-104%*	?	9%	-1	0
COc1cc(NS(=O)(=O)c2ccc(NC(=O)c3cccs3)cc2)nc(OC)n1	22µM*	i	19%[15.4 µM]	-6%	-5	-21
CCCN(CCC)C(=O)CSc1nc2c(sc(=S)n2-c2ccc(OCC)cc2)c(=O)[nH]1	14µM*	i	9%[15.4 µM]	4%	-9	-12
CCCN(CC(=O)Nc1cccc(S(N)(=O)=O)c1)CC(=O)Nc1ccc(F)c(F)c1F	3%	i	-58%	4%	28	2
CCn1c(=O)n(CC)c2cc(N3CCCC3)c(NC(=O)c3c(F)cccc3F)cc21	32µM*	nt	4%	-4%	11	5
CC(C)CN1C(=O)c2ccc(C(=O)Nc3ccccn3)cc2C1=O	22%	i	-11%	5%	-2	-17
CC1CCCC(C)N1C(=O)CSCc1ccc(Cl)cc1 (stereo not given)	35µM*	i	-43%	3%	-3	0
O=[N+]([O-])c1ccc(/C=N\NS(=O)(=O)c2ccc(F)cc2)o1	4%	i	-16%	-5%	-85*	12
Cc1ccc(CN2[C@H](C)[C@H](c3ccccc3)OCCS2(=O)=O)cc1	nt	nt	nt	-1%	nt	nt
O=C(C1COc2ccccc2O1)N1CCN(c2ccc([N+](=O)[O-])cc2)CC1 (stereo not given)	-3%	i	-1%[15.4 µM]	-2%	-73*	3
